# Assay results published in PubChem BioAssay.
# Activity calls are given as the source filed them.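 How the source made its calls, unless noted: active means inhibition of the reporter signal at or above 50%; inactive means inhibition below 50%.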
# What was measured:
# [1] = inhibitors of TNFa-induced NFkB p65 translocation, primary screen, imaging, HUVEC, MLSMR starter and 10KST1 sets (AID 438;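 active means inhibition above 20% together with a positive visual image hit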;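 further: compound added about 3h40 before a 20 min TNFalpha stimulation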;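 on inhibition: signal is the nuclear over cytoplasmic p65 intensity ratio per well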); conditions: HUVEC TNFa-induced p65 nuclear translocation; cell count: measured here: nuclei count (cytotoxicity indicator), at 2.08 µM; inhibition: at 2 µM, stronger effect = higher value, 0% TNFa-plus-vehicle, 100% no-TNFa wells
# [2] = reduction of polyQ htt aggregates in cells – imaging, exon1htt(103Q)mCFP cells, high-content imaging, primary screen (AID 483;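 active means visual image review flags a hit and inhibition of aggregation exceeds 20%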;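 further: compound exposure lasted 3 days before fixation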;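 on nuclei count: percent of the per-plate median nuclei count of sample wells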); conditions: exon1htt(103Q)mCFP cell line, aggregate imaging, at 2 µM; inhibition of aggregation: stronger effect = higher value; nuclei count: measured here: cell count, toxicity
# [3] = endothelial E-selectin expression blockers – imaging, HUVEC, immunofluorescence, MLSMR starter and 10KST1 sets, primary screen (AID 487;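 active means visually confirmed hit in the image check and inhibition above 20%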;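 on inhibition: signal is fraction of cell area covered by stained E-selectin grains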;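 on nuclei count: 100% = median nuclei count of all wells on the same plate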); conditions: HUVEC TNFalpha-induced E-selectin immunofluorescence imaging, at 2 µM; inhibition: stronger effect = higher value; nuclei count: measured here: cell number, toxicity
# [4] = molecular target: Voltage-gated potassium channel subunit beta-2 (Rattus norvegicus) (UniProt P62483); test: inhibitors of rat Kvbeta2 reductase activity – biochemical, NADPH fluorescence, primary screen (AID 622;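 active means fluorescence slope higher than the sample average by over 3 SD, cut at about -0.22 in these data, passing the limit was not always enough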;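 further: slope of raw intensity against log time taken from 70 to 1610 s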); conditions: recombinant KvBeta, 4-cyanobenzaldehyde reduction, at 10 µM, stronger effect = higher value
# [5] = molecular target: Voltage-gated potassium channel subunit beta-2 (Rattus norvegicus) (UniProt P62483); test: enhancers of rat Kvbeta2 NADPH turnover – biochemical, NADPH fluorescence, primary screen (AID 623;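 active means NADPH fluorescence slope more negative than the mean of all samples by about 3 SD, 99.7% confidence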;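 further: fluorescence intensity change per second fitted from 20 to 320 s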); conditions: Recombinant KvBeta, NADPH fluorescence decrease slope, 10 min; at 10 µM; stronger effect = lower value
# [6] = molecular target: Alpha-2C adrenergic receptor (Homo sapiens) (UniProt P18825); test: compounds altering alpha2C-coupled GIRK flux – cell-based, HEK293 alpha2C/GIRK1/2, thallium flux, primary screen (AID 624;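 active means fluorescence slope after compound addition differing from the mean of all screened samples at 99.7% confidence, in either direction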;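 further: slope of fluorescence ratio to pre-addition baseline per second over 15 to 24 s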); conditions: thallium flux BTC fluorescence, at 10 µM, actives lie on both sides
# [7] = blockers of RIG-like receptor reporter activation – cell-based, Sendai virus stimulus, luciferase, 10K MLSCN set, TLR/RLR signaling modifier project, primary screen (AID 602276;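 active means inhibition at or above 50% at 10 µM; inactive means inhibition below 50%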;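 further: firefly luciferase from ISG56 promoter only with Renilla not read in this screen; 0% = Sendai virus plus DMSO and 100% = medium plus DMSO without virus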); conditions: HEK293 RL24 IRF3 luciferase reporter, at 10 µM, stronger effect = higher value
# [8] = TLR3 IRF3 reporter activation blockers – cell-based, poly I:C stimulus, luciferase, 10K MLSCN set, primary screen (AID 602277); conditions: HEK293-TLR3 RL24 IRF3 luciferase reporter, at 10 µM, stronger effect = higher value
# Chain of Voltage-gated potassium channel subunit beta-2 (Rattus norvegicus) (P62483 whole entry, looked up): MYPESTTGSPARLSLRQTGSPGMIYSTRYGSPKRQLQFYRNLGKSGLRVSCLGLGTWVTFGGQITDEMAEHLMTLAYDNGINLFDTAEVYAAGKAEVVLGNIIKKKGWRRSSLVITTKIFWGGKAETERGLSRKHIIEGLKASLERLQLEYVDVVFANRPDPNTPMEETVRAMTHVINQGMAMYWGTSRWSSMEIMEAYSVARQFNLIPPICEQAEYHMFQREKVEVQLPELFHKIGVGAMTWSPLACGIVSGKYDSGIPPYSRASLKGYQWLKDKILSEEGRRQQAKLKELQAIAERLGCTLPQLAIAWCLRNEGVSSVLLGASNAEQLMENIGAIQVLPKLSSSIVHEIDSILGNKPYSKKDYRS
# Chain of Alpha-2C adrenergic receptor (Homo sapiens) (P18825 whole entry, looked up): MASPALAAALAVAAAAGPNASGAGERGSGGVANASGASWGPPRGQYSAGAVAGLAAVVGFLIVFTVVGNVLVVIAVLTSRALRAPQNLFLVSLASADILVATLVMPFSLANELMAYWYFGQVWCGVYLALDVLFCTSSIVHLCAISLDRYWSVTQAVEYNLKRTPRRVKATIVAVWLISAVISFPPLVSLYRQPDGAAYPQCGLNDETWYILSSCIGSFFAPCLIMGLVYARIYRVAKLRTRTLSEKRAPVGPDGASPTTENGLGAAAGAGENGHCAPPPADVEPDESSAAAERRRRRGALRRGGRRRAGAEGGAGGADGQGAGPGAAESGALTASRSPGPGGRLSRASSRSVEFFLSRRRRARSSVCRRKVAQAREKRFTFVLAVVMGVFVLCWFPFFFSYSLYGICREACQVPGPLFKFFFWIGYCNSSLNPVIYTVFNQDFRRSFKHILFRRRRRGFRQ
SMILES,cell count [1],inhibition [1],inhibition of aggregation [2],nuclei count [2],inhibition [3],nuclei count [3],fluorescence slope [4],NADPH fluorescence slope [5],slope [6],inhibition [7],inhibition [8]
C=CCc1ccccc1OCC(O)CN1CCN(Cc2ccc3c(c2)OCO3)CC1 (configuration not stated),321,4.5% (inactive),-3.4% (inactive),91.2%,-2% (inactive),91.6%,-0.457 (inactive),1.5e-05 (inactive),0.0057 (inactive),10.6% (inactive),1.32% (inactive)
CCN1C(=C2C(=O)c3ccccc3C2=O)C=Cc2ccccc21,347,23.3% (active),-4% (inactive),107%,-27.1% (inactive),117%,-0.284 (inactive),-1.4e-05 (inactive),0.00581 (inactive),-14.8% (inactive),-27.9% (inactive)
CCC(=O)c1cc(F)c(N2CCN(C(=O)c3ccco3)CC2)cc1C,611,-1.3% (inactive),-12.2% (inactive),128%,-10.1% (inactive),104%,-0.519 (inactive),-4.1e-05 (inactive),0.00579 (inactive),1.51% (inactive),-21.1% (inactive)
CCCOC(=O)C1[C@H]2C(=O)N(CCCOC)C[C@]23C=C[C@H]1O3 (some centres not stated),706,-12.9% (inactive),-14.9% (inactive),112%,-21.6% (inactive),118%,-0.605 (inactive),3.2e-05 (inactive),0.00864 (inactive),11.7% (inactive),15.6% (inactive)
C=CCNC(=O)C1CC(=O)N(c2ccc(OCC(=O)Nc3ccc(OC)cc3)cc2)C1 (configuration not stated),393,0.7% (inactive),7.7% (inactive),104%,-93.7% (inactive),128%,-0.339 (inactive),-4.8e-05 (inactive),0.00432 (inactive),5.59% (inactive),5.9% (inactive)
COCCOC(=O)C1=C(N)OC2=C(C(=O)CC(C)(C)C2)C1c1cccnc1 (configuration not stated),662,4.8% (inactive),9.7% (inactive),139%,22.6% (inactive),112%,-0.452 (inactive),-4.3e-05 (inactive),0.00687 (inactive),-8.98% (inactive),19% (inactive)
Cc1nnc(NC(=O)CSc2nnc(-c3ccc(S(=O)(=O)N4CCCC4)cc3)n2C)s1,575,-16.3% (inactive),14.6% (inactive),85.9%,-21.6% (inactive),91.4%,-0.495 (inactive),-2.2e-05 (inactive),0.00452 (inactive),17.1% (inactive),17.7% (inactive)
O=C(NCC1CCCO1)c1ccc(N2CCCCC2)nc1 (configuration not stated),684,-11.2% (inactive),1.5% (inactive),99.7%,-30.2% (inactive),107%,-0.314 (inactive),2.7e-06 (inactive),0.00663 (inactive),-7.44% (inactive),-103% (inactive)
CCOc1ccc2cc(C#N)c(SCC(=O)N3CCC(C)CC3)nc2c1,447,0.5% (inactive),6% (inactive),107%,-92.8% (inactive),138%,-0.242 (inactive),2.6e-06 (inactive),0.00566 (inactive),18.2% (inactive),7.14% (inactive)
Cc1c(Cl)cccc1NC(=O)CCN1CCCCC1,329,-1.3% (inactive),-7.5% (inactive),112%,-67.3% (inactive),133%,-0.514 (inactive),3e-05 (inactive),0.00469 (inactive),17.5% (inactive),20% (inactive)
CCCCCCNC(=O)c1c(N)n(/N=C/c2ccco2)c2nc3ccccc3nc12,602,11.2% (inactive),-16.8% (inactive),79.6%,26.4% (inactive),104%,-0.251 (inactive),-6e-06 (inactive),0.00525 (inactive),11.1% (inactive),8.29% (inactive)
CC(=O)c1ccc(NC(=O)CSc2nnc(-c3ccoc3C)n2Cc2ccccc2)cc1,366,-4.2% (inactive),5.2% (inactive),98.2%,-35.8% (inactive),99.5%,-0.432 (inactive),-2e-09 (inactive),0.00468 (inactive),-9.45% (inactive),-12% (inactive)
Cn1c(=O)cc(OCC(=O)NCCCN2CCN(Cc3ccccc3)CC2)c2ccccc21,505,-6.9% (inactive),4.5% (inactive),86.8%,-124% (inactive),135%,-0.556 (inactive),2.6e-05 (inactive),0.00749 (inactive),-11.8% (inactive),31.2% (inactive)
CC(C)Cc1n[nH]c(=O)[nH]1,742,-25.9% (inactive),-10.2% (inactive),113%,-36.3% (inactive),120%,-0.543 (inactive),-3.9e-05 (inactive),0.00544 (inactive),-8.4% (inactive),1.42% (inactive)
CCCOc1ccccc1NC(=O)c1ccc(N)cc1,428,7% (inactive),6.7% (inactive),106%,-137% (inactive),114%,-0.396 (inactive),-4.2e-05 (inactive),0.00363 (inactive),11.3% (inactive),18.2% (inactive)
CCC(C)NC(=O)CCNS(=O)(=O)c1ccc(Br)cc1 (configuration not stated),605,-17% (inactive),17.5% (inactive),66.3%,-109% (inactive),118%,-0.325 (inactive),6.7e-06 (inactive),0.00362 (inactive),3.69% (inactive),33% (inactive)
CC(=O)CCc1ccc(OCCCCn2cncn2)cc1,513,6.8% (inactive),15.6% (inactive),92.1%,-58.4% (inactive),116%,-0.625 (inactive),-1.7e-05 (inactive),0.00807 (inactive),1.5% (inactive),-5.67% (inactive)
O=C(Cc1cccs1)Nc1ccccc1NC(=O)Cc1cccs1,323,-1.4% (inactive),16.2% (inactive),82.6%,7.1% (inactive),88.2%,-0.366 (inactive),-7.6e-05 (inactive),0.00795 (inactive),9.79% (inactive),34.9% (inactive)
Cn1c(C(=O)NCCCN2CCN(c3ccc(F)cc3)CC2)cc2c(=O)n(C)c3ccccc3c21,655,1.1% (inactive),6.5% (inactive),107%,-73.4% (inactive),118%,-0.42 (inactive),-6.1e-05 (inactive),0.00607 (inactive),6.19% (inactive),39.1% (inactive)
COc1ccc(CCNC(=O)C2CCCN(c3nn4c(=O)cc(C)nc4s3)C2)cc1OC (configuration not stated),371,-4% (inactive),10.8% (inactive),94.9%,-9% (inactive),100%,-0.403 (inactive),-5.9e-05 (inactive),0.0045 (inactive),19.7% (inactive),16.7% (inactive)
COCCn1c(CN2CCN(c3ccccc3F)CC2)nc2c1c(=O)n(C)c(=O)n2C,609,-5.2% (inactive),0.1% (inactive),92.3%,2.6% (inactive),90.2%,-0.61 (inactive),-2.3e-05 (inactive),0.00711 (inactive),-11.5% (inactive),-9.11% (inactive)
COc1ccc(Cc2nc(-c3ccc(Br)cc3)no2)cc1,366,6% (inactive),-7% (inactive),105%,-17.5% (inactive),107%,-0.28 (inactive),2e-05 (inactive),0.00781 (inactive),-28.1% (inactive),-62.7% (inactive)
CC(C)(C)c1nc(CN2CCOCC2)ccc1O,580,-17% (inactive),21.1% (inactive),104%,-58.3% (inactive),109%,-0.401 (inactive),-4.4e-05 (inactive),0.0093 (inactive),10.4% (inactive),29.3% (inactive)
CCOc1ccc2[nH]c(O)c(NC(C)=O)c2c1,645,-20.5% (inactive),5.7% (inactive),104%,43.8% (inactive),101%,-0.361 (inactive),-5.8e-05 (inactive),0.00431 (inactive),10.2% (inactive),16.9% (inactive)
O=C(NCCc1ccccc1)C1CCCN(S(=O)(=O)c2cccs2)C1 (configuration not stated),901,6.9% (inactive),-17.3% (inactive),111%,-27.2% (inactive),115%,-0.571 (inactive),-2.3e-05 (inactive),0.00585 (inactive),10.2% (inactive),23.9% (inactive)
CCn1c(SCC(=O)Nc2cc(C)on2)nc2sc3c(c2c1=O)CCCC3,470,-16.6% (inactive),4% (inactive),118%,-26.9% (inactive),110%,-0.4 (inactive),1.4e-06 (inactive),0.00722 (inactive),-5.69% (inactive),98.9% (active)
COC(=O)Cn1c(=NC(=O)CSCC(=O)Nc2cc(C)on2)sc2ccccc21,610,-6.9% (inactive),2.6% (inactive),112%,1.2% (inactive),111%,-0.417 (inactive),-6.3e-05 (inactive),0.00506 (inactive),11.1% (inactive),28.1% (inactive)
